Screens from PubChem BioAssay.
GPR151 ag = human GPR151 activation; Q8TDV0; PathHunter beta-arrestin GPR151 cells, luminescence; activation, % at 11.2 µM; hit rate 1% among 650,000; in the data active = activation above about 4.9%;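 also: 0% = median of compound wells and 100% = cells with positive control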
FBW7 act = human FBW7 E3 ligase activation, primary screen. AlphaScreen FBW7–phospho-cyclin E peptide binding, activator screen. hit rate 0.13% among 650,000. AID 1259310. normalized activity (activation), % at 26.1 µM. Q969H0; in the data active = normalized activity above about 1.9%;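 also: purified mutant Fbw7 with reduced substrate affinity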
TEAD-YAP block = TEAD-YAP interaction inhibition | AID 1259422 | inhibition, % at 9.12 µM | HEK-TIYL cells, TEAD-Gal4/YAP UAS-luciferase luminescence | hit rate 1.4% among 640,000; in the data active = inhibition above about 32%;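 also: 0% = median of test compound wells and 100% = reference inhibitor wells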
MITF inh = blocks human microphthalmia-associated transcription factor | O75030 | AlphaScreen MITF homodimerization, bead proximity signal | inhibition, % at 2.6 µM | hit rate 0.91% among 650,000 | AID 1259374; in the data active = inhibition above about 50%;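 also: 0% = vehicle wells with protein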
GPR151 conf act = human GPR151 activation, confirmation screen; shares compounds with GPR151 ag; GPR151 PathHunter beta-arrestin cells, luminescence, 90 min; % of EA-reagent control over plate median; activation, % at 11.2 µM; 6,700 tested, under 10 active;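 active = mean percent activation across replicates above the confirmation screen cutoff of 4.91%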
GPR119 counter = GPR119 activation, counter-screen for GPR151 activators; hit rate 0.3% among 6,700; activation, % at 11.2 µM; shares compounds with GPR151 ag; GPR119 PathHunter beta-arrestin cells, luminescence, 90 min; 0 = compound-well median, 100 = enzyme-acceptor control;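 active = mean percent activation in the counterscreen above 29.09%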;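 also: counterscreen on off-target GPR119 to flag nonselective hits from the GPR151 activator screen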
Target sequence (Q8TDV5 whole entry, looked up): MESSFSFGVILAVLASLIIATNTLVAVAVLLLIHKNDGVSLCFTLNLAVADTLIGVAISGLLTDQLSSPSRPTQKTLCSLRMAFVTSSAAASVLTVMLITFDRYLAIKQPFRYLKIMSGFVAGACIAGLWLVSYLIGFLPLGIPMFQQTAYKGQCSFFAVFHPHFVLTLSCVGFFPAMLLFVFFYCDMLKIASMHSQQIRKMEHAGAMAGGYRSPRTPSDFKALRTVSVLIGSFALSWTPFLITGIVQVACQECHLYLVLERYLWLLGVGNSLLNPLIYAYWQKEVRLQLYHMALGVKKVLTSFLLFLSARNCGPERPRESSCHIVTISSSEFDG
An asterisk follows results filed as active; / = no result given; ! = not active in a repeat. Shown are actives, neighbours in structure and some others; about 3.4% of the full set was active somewhere.

SMILES	GPR151 ag	FBW7 act	TEAD-YAP block	MITF inh	GPR151 conf act	GPR119 counter
Cc1cc(NC(=O)CSc2nc3ccsc3c(=O)n2-c2ccc(C(N)=O)cc2)no1	5.0*	0.0	-9.1	-3.7	0.4	13.1
CCCCOC(=O)C1=C(C)N(C)C(=O)NC1c1ccccc1Cl (centres undefined)	7.2*	0.3	15.2	-3.6	0.0	-9.2
O=C(c1cccc([N+](=O)[O-])c1)N1CCCc2ccccc21	5.0*	-0.1	-4.2	-1.2	0.8	-0.6
c1ccc(N2CCN(c3nc4ncnc(Nc5ccc(N6CCOCC6)cc5)c4[nH]3)CC2)nc1	-0.6	-0.2	10.1	23.9	/	/
CCC1CN(CCNC(=O)Cn2ncc3ccccc32)Cc2cc(OC)ccc2O1 (centres undefined)	8.2*	0.6	-1.1	-1.1	1.2	11.6
CCn1c(SCC(=O)Nc2sc3c(c2C(N)=O)CCCC3)nnc1-c1cccnc1	0.4	-0.1	14.5	8.1	/	/
CCOC(=O)/C(C#N)=N/Nc1ccc2c(c1)OCCO2	-2.0	-0.2	-24.3	0.0	/	/
CCOc1ccccc1C1CC(=O)NC(C)=C1C(=O)OCCSCC (centres undefined)	0.5	0.6	8.2	10.1	/	/
NCc1cccc(CNC(=O)c2c[nH]c3cc(-c4cn[nH]c4)ccc23)c1	5.1*	-0.3	-11.5	-10.6	-1.6	-7.4
CN1CCN(c2cc(-c3ccccn3)nc(-c3cccnc3)n2)CC1	1.1	-0.1	20.9	-0.6	/	/
CC(NC(=O)COc1ccccc1)c1nnc2n1CCN(Cc1cccs1)CC2 (centres undefined)	-1.2	0.1	-2.5	18.6	/	/
C=CCn1c(=O)/c(=C\C=C2\C=CN(CC)c3ccccc32)s/c1=C\c1sc(-c2ccccc2)c(-c2ccccc2)[n+]1CC	-0.2	-0.1	1.7	-45.4	/	/
N#Cc1cccc(N=c2oc3ccccc3cc2-c2nc3ccccc3[nH]2)c1	-2.1	-0.1	-56.9	16.4	/	/
Cc1cccc(C(=O)Nc2c(C(=O)N3CCCCC3)cnn2-c2ccccc2)c1	1.8	0.1	13.3	6.2	/	/
Cc1cc2c(cc3c(=O)n(CC(=O)NCCCN4CCCC(C)C4)nc(C)n32)s1 (centres undefined)	7.7*	-0.1	-1.1	8.0	-0.1	-8.3
Cc1ccc(Cl)cc1NC(=O)CC(O)(C(F)(F)F)C(F)(F)F	5.2*	0.0	6.2	-17.3	0.3	5.7
Cc1ccc(CN2CCN(Cc3nc4ccccc4n3C)CC2CCO)cc1 (centres undefined)	18.7*	0.2	-1.7	14.1	0.3	1.8
O=C(O)CCCCCn1c(SCC(=O)c2ccccc2)nc2ccsc2c1=O	6.5*	0.1	-0.3	23.3	-0.2	8.1
CCOc1ccc(CC(=O)Nc2ccc(I)cc2)cc1OCC	6.0*	0.0	-5.0	6.3	-0.3	-21.4
CCCNc1nc(Nc2nccc3ccccc23)nc2c1ncn2-c1ccccc1	1.7	0.0	6.1	-2.5	/	/
CCc1cc2c(SCC(=O)Nc3sccc3C(N)=O)ncnc2s1	7.0*	0.2	0.8	-1.1	-0.1	-8.4
O=C(CSc1nnc(-c2cccnc2)o1)c1ccccc1	5.9*	-0.2	-21.1	4.8	0.1	3.6
CC(C)=CCC[C@@H](C)C1CC[C@@]2(C)C3=C(CC[C@]12C)[C@@]1(C)CCC(O)C(C)(C)[C@@H]1CC3 (some centres undefined)	7.7*!	0.0	6.5	-0.7	0.5	10.7
Cc1cc(C)c(CN2CCC3(CCC(CNC(=O)c4ccn(C)n4)O3)CC2)cc1C (centres undefined)	1.2	0.1	0.5	-10.1	/	/
COc1ccc(CNc2c3c(nc4nncn24)CCC3)cc1	7.3*	-0.3	-3.3	-7.5	-1.2	-14.3
SMILES	GPR151 ag	FBW7 act	TEAD-YAP block	MITF inh	GPR151 conf act	GPR119 counter
CN1C(=O)c2c(sc3c2CCCC3)NC1c1ccc(O)cc1 (centres undefined)	-1.7	0.1	1.9	-8.8	/	/
Cc1ccc(NC(=O)Nc2nnc(N3CCCCC3)s2)c(Cl)c1	5.3*	-0.1	4.6	-3.1	-0.1	-8.5
COc1cc(C2C(C(=O)OC3CCCC3)=C(C)NC3=C2C(=O)CC(c2ccc(Cl)cc2)C3)ccc1OC(C)=O (centres undefined)	5.5*	0.1	5.1	4.8	-0.1	-0.1
NC(=O)c1cc2cc(Br)ccc2oc1=Nc1ccc(F)cc1F	6.9*	0.2	3.0	5.5	0.9	11.2
COc1ccccc1NS(=O)(=O)c1cccc(C(F)(F)F)c1	6.8*	0.1	3.0	-6.1	-0.1	9.6
CC(C)C(c1nnnn1Cc1ccccc1)N1CCN(C2CCCC2)CC1 (centres undefined)	9.0*	0.0	4.4	3.0	-0.6	-2.6
COCCNC(=O)c1sc2ncnc(N3CCc4ccccc4C3)c2c1C	5.3*	-0.2	-2.7	0.3	-0.6	-0.1
CC1=C(C(=O)OCC(C)C)C(c2ccc3c(c2)OCO3)NC(=O)N1 (centres undefined)	5.9*	0.1	-1.6	11.2	0.5	5.3
CCn1c(=O)n(CC(=O)Nc2cccc(C(F)(F)F)c2)c(=O)c2ccccc21	-1.6	-0.2	-1.8	1.6	/	/
COC(=O)c1cc(NS(=O)(=O)c2ccc3ccccc3c2)ccc1Cl	5.0*	0.3	3.0	0.6	0.4	4.3
CCOc1cc(-c2noc(CCC(=O)NC)n2)cc(Br)c1OC	6.6*	0.2	5.6	-17.5	0.4	7.8
O=c1c2cn[nH]c2nc(SCc2ccccc2F)n1-c1ccc(Oc2ccccc2)cc1	0.5	0.0	5.3	7.1	/	/
COc1ccc2c(c1)C1NC(=S)N(c3cccc(C)c3)C(C)(O2)C1C(=O)Nc1ccc(Cl)cc1 (centres undefined)	-1.2	0.1	17.0	28.6	/	/
CC(=O)Nc1ccc(C2OC3=C(C(=O)CC(C)(C)C3)C(N)=C2C#N)cc1 (centres undefined)	5.6*	0.0	9.3	4.2	1.4	-0.7
O=C(CSc1nnc(-c2cccnc2)o1)Nc1nc(-c2ccccc2)cs1	7.5*	-0.1	3.0	9.9	-0.5	-1.9
COc1ccc(N2CCN(c3ncnc4sc(C(=O)Nc5c(F)cc(F)cc5Br)c(C)c34)CC2)cc1	0.0	-0.1	-14.1	-2.9	/	/
CC1CC(C)CN(c2ccc(N3C(=O)CC(C)C3=O)cc2[N+](=O)[O-])C1 (centres undefined)	6.5*	0.0	1.1	5.0	0.5	0.8
c1ccc(CN2CCC(N3CCN(C4CCCC4)CC3)CC2)cc1	5.1*	0.0	10.8	30.7	0.4	5.8
COC(=O)c1cccc(NC(=O)c2ccc[n+](C)c2)c1	-0.2	0.0	-3.1	-2.6	/	/
CCN1C(=O)CC(CC(=O)N2CCN(C(=O)c3ccco3)CC2)(c2ccccc2C)C1=O (centres undefined)	-1.3	-0.1	2.0	3.7	/	/
CCOc1cccc2sc(NC(=O)C3=COCCO3)nc12	6.6*	-0.2	-16.9	2.3	0.2	9.7
CN1C(=O)C(=Cc2ccccc2OCC(=O)Nc2ccccc2)C(=O)N(C)C1=S	-2.5	0.8	-13.0	6.2	/	/
O=C(/C=C/Nc1cccc2cccnc12)c1ccccc1	-1.1	0.0	-51.5	16.2	/	/
COc1ccc(NC(=O)C2CC23CCN(Cc2ccc4c(c2)OCCO4)CC3)cc1Cl (centres undefined)	0.5	0.0	8.3	-4.2	/	/
Cc1ccccc1Nc1ncccc1C(=O)NC1CCCCC1	0.8	1.1	-9.4	-17.7	/	/
COCCCN1C(=O)C(=O)/C(=C(\O)c2ccccc2)C1c1ccc(C(C)C)cc1 (centres undefined)	5.3*	0.0	9.0	4.6	-0.7	-4.5
COc1ccc(CCCc2nnc(SCC(=O)Nc3nc(C)cs3)n2C)c(C)c1	-1.1	-0.1	-0.6	-9.9	/	/
CCCS(=O)(=O)n1c(SCC(=O)Nc2cc(Cl)ccc2OC)nc2ccccc21	-0.6	-0.2	6.0	-10.9	/	/
